Compounds with a hit are over-represented: about 9.6% of the library has one in this group of screens.
PTEN del growth: suppresses growth of cells with PTEN deletion. HCT116 PTEN-null viability, CellTiter-Glo, 60 h; hits give low values. viability, % at 10 µM. 140,000 tested, 1.2% active. AID 827;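 active means viability at or below a set limit, 4 SD under the median of all tested compounds, cut at about 3.7% in these data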;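 further: PTEN knockout HCT116 line with beta catenin targeted HCT116 as companion control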
Insulin prom inh: TRM-6 insulin promoter activity inhibition; AID 1273; inhibition, % at 2 µM; TRM-6 cells (human fetal islet line), insulin promoter-eGFP reporter, imaging; reporter expression induced with tamoxifen; 130,000 tested, 0.9% active;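 active means inhibition above the mean plus 3 SD, with well images judged a real hit on visual review, cut at about 60% in these data, passing the limit was not always enough; inconclusive means inhibition over the cutoff but images rejected on review; inactive means inhibition not above the cutoff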
L major viab: inhibitors of Leishmania major promastigote growth; Leishmania major promastigotes, resazurin fluorescence viability; inhibition, % at 10 µM; 200,000 tested, 9% active; AID 1063; in the data active means inhibition above about 50%;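 further: promastigotes grown with compound for 44 hours at 28 °C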
HCT116 bCat-KO: beta-catenin-lacking colon tumor cell growth suppression; HCT116 beta-catenin knockout viability, CellTiter-Glo, 60 h; hits give low values; 140,000 tested, 1.5% active; AID 818; viability, % at 10 µM;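 active means viability at or under a set limit, the compound median less 4 SD, cut at about 6% in these data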
Autophagy mod: alters autophagy in cells | calls only at 10 µM (by protocol) | AID 463193 | MEF GFP-LC3 puncta imaging; test concentration mostly 10 µM | 190,000 tested, 0.98% active;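 active means percentage of spot-positive cells more than 3 SD above its plate mean, without a fluorescence outlier flag or 80% toxicity; inconclusive means no clear call, values can overlap the other calls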
Ins promoter up: MIN6 insulin promoter up-regulation; z-score at 5 µM; MIN6 insulin promoter-GFP reporter, high-content imaging; hits give high values; 190,000 tested, 0.3% active;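 active means z-score above 3 at 5 µM with at least 500 cells counted in the well; inconclusive means wells under 500 cells, flagged as cytotoxic or low count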
Hits are given with their value.

Screening C[C@@H]1CN(Cc2nc(-c3cccs3)no2)C[C@H](C)O1 returned L major viab inactive, Autophagy mod active and Ins promoter up inactive.
Screening Cc1c(Cl)cccc1N=Cc1ccc([N+](=O)[O-])s1 returned PTEN del growth inactive, L major viab 101, HCT116 bCat-KO inactive, Autophagy mod inactive and Ins promoter up inactive.
For COc1cccc(-c2nn(C)c3sc(C(=O)NCc4ccc5c(c4)OCO5)cc23)c1 the results were PTEN del growth inactive, L major viab inactive, HCT116 bCat-KO inactive, Autophagy mod inactive and Ins promoter up inactive.
`Cc1ccc(S(=O)(=O)NN/C(=N/S(=O)(=O)c2ccccc2)c2ccccc2)cc1` gave L major viab inactive, Autophagy mod inactive and Ins promoter up inactive.
`Cc1[nH]c2ccc(F)cc2c1CCN(Cc1ccncc1)C(=S)Nc1ccccc1` gave Insulin prom inh inactive, L major viab 74, Autophagy mod inactive and Ins promoter up inactive.
CC(=O)Nc1sc2c(c1C(c1ccccn1)N1CCN(C)CC1)CCCC2 (centres undefined) was read as L major viab inactive, Autophagy mod inactive and Ins promoter up inactive.
COc1ccc(C(C(=O)NC2CCCCC2)N(C(=O)CCl)c2cccc(Cl)c2)cc1 (centres undefined) was read as PTEN del growth 1.6, L major viab 100, HCT116 bCat-KO 2.3, Autophagy mod inactive and Ins promoter up inactive.
`N#CC1=C(N)SC(N)=C(C#N)C1C1CC=CCC1` (centres undefined) gave PTEN del growth inactive, Insulin prom inh inactive, L major viab inactive, HCT116 bCat-KO inactive, Autophagy mod inactive and Ins promoter up inactive.
CCC(CC)C(=O)OCC(=O)Nc1cc(OC)c([N+](=O)[O-])cc1C was read as PTEN del growth inactive, Insulin prom inh 64, L major viab inactive, HCT116 bCat-KO inactive and Autophagy mod inactive.
CC1(C)N=C(c2ccc(Cl)cc2Cl)C(=O)N1 was read as PTEN del growth inactive, L major viab inactive, HCT116 bCat-KO inactive, Autophagy mod inactive and Ins promoter up inactive.
Screening CCN1CCN(C(=S)c2ccc([N+](=O)[O-])cc2)CC1 returned PTEN del growth inactive, L major viab 57.7, HCT116 bCat-KO inactive, Autophagy mod inactive and Ins promoter up inactive.
`C=CCN1C(=O)CSc2ccc(C(=O)NCCC3=CCCCC3)cc21` gave PTEN del growth inactive, Insulin prom inh inactive, L major viab 75.5, HCT116 bCat-KO inactive, Autophagy mod inactive and Ins promoter up inactive.
Screening CCOC(=O)C1(CC2CCCCO2)CCN(S(=O)(=O)c2ccccc2)CC1 (centres undefined) returned L major viab inactive, Autophagy mod inactive and Ins promoter up inactive.
For O=C(Nc1ccc(NC(=O)c2ccco2)nc1)c1ccccn1 the results were PTEN del growth inactive, Insulin prom inh inactive, L major viab inactive, HCT116 bCat-KO inactive, Autophagy mod inactive and Ins promoter up inactive.
COc1ccc(-n2nc(C(=O)Nc3nc4ccc(OC)cc4s3)c3ccccc3c2=O)c(OC)c1 was read as PTEN del growth 2.6, Insulin prom inh inactive, L major viab inactive, HCT116 bCat-KO inactive, Autophagy mod inactive and Ins promoter up inactive.
Screening O=C(Cn1cnc2ccccc2c1=O)Nc1ccc(S(=O)(=O)N2CCCC2)cc1 returned L major viab inactive, Autophagy mod inactive and Ins promoter up inactive.
Screening Cc1ccc(OCCOCCN2CCCCC2)c([N+](=O)[O-])c1 returned L major viab 70, Autophagy mod inactive and Ins promoter up inactive.
For Cc1nc2c(ccc3nc(NC(=O)c4ccc5c(c4)OCCO5)sc32)s1 the results were PTEN del growth inactive, Insulin prom inh inactive, L major viab 63, HCT116 bCat-KO inactive, Autophagy mod inactive and Ins promoter up inactive.
`CC1CN(C)C(C)c2c1oc1ccc(N)cc21` (centres undefined) gave Insulin prom inh inactive, L major viab inactive, Autophagy mod inactive and Ins promoter up inactive.
`Cc1ccc(C)c(OCCCCn2ccnc2)c1` gave PTEN del growth inactive, Insulin prom inh inactive, L major viab 99, HCT116 bCat-KO inactive, Autophagy mod inactive and Ins promoter up inactive.
For CC1Cc2ccccc2N1C(=O)CSC1=NCCS1 (centres undefined) the results were PTEN del growth inactive, Insulin prom inh inactive, L major viab inactive, HCT116 bCat-KO inactive, Autophagy mod inactive and Ins promoter up inactive.
CC1(C)CC(=O)C2=C(C1)OC(N)=C(C#N)C2c1cc2c(cc1[N+](=O)[O-])OCO2 (centres undefined) was read as PTEN del growth inactive, Insulin prom inh inactive, L major viab 65, HCT116 bCat-KO inactive, Autophagy mod inactive and Ins promoter up inactive.

Screening results: PubChem, several laboratories
